Data on 9 compounds can be found in ChEMBL document CHEMBL2218924, “A broad activity screen in support of a chemogenomic map for kinase signalling research and drug discovery” (Biochem J, 2013).

The structures appear in SMILES notation.

Assay [1] has as its target T1, Mitogen-activated protein kinase kinase kinase 5 (Homo sapiens) (UniProt Q99683).
T1 sequence (whole entry): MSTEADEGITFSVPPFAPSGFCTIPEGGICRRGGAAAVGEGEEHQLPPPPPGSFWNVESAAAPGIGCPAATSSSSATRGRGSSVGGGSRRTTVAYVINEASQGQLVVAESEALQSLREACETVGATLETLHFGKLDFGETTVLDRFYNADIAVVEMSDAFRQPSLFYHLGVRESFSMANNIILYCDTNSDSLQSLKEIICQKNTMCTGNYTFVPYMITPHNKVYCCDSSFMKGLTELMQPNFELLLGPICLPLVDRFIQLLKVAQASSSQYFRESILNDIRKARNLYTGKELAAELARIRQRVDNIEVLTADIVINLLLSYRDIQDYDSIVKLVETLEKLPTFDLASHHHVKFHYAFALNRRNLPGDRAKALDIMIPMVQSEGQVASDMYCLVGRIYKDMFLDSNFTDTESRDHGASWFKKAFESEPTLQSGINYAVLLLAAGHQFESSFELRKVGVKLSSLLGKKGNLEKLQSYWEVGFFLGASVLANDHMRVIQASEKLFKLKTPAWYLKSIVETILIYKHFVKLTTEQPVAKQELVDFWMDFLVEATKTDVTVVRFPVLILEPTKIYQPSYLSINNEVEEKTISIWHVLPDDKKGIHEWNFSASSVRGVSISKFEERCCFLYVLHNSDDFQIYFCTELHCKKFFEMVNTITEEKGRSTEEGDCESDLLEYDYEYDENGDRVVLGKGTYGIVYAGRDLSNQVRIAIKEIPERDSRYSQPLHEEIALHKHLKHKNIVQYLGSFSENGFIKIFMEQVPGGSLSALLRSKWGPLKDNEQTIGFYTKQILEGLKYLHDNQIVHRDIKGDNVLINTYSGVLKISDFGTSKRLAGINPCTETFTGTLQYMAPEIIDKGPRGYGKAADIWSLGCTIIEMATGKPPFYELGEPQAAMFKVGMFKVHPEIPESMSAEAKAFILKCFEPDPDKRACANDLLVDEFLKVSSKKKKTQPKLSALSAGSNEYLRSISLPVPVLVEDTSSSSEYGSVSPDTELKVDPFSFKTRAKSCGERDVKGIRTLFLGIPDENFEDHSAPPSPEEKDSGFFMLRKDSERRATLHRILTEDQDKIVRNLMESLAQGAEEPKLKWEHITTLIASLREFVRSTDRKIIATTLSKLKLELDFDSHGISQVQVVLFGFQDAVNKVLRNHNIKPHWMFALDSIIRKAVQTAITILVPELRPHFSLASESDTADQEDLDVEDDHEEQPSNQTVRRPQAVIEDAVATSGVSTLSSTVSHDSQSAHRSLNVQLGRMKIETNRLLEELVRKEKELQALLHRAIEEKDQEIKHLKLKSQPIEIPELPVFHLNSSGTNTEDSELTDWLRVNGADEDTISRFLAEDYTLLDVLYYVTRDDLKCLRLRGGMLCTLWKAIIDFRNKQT
Conditions: at 10 µM; call rule not given here.

Assay [2] concerns the target Tyrosine-protein kinase ABL1 (Homo sapiens) (UniProt P00519). Conditions: at 1 µM.
For assay [3] the target is unchanged. Conditions: at 10 µM.
In assay [4] the target is Tyrosine-protein kinase ABL2 (Homo sapiens) (UniProt P42684). Conditions: at 10 µM.
Assay [5] has as its target T2, Aurora kinase A (Homo sapiens) (UniProt O14965).
T2 sequence (whole entry): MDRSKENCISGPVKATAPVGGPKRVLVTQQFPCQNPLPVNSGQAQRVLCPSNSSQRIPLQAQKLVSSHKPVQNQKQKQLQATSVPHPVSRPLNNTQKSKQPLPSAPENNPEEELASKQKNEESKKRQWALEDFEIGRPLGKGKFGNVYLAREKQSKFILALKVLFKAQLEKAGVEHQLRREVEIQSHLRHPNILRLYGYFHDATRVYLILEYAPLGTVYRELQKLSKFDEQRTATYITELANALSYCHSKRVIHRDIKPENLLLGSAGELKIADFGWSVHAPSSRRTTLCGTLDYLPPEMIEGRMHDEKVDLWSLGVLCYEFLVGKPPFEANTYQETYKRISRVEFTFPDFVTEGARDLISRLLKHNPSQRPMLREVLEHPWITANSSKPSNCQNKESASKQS
Conditions: at 1 µM.

The target of assay [6] is Aurora kinase B (Homo sapiens) (UniProt Q96GD4). Conditions: at 1 µM.
Assay [7] has the same target. Conditions: at 10 µM.
Assay [8] deals with T3, Aurora kinase C (Homo sapiens) (UniProt Q9UQB9).
T3 sequence (whole entry): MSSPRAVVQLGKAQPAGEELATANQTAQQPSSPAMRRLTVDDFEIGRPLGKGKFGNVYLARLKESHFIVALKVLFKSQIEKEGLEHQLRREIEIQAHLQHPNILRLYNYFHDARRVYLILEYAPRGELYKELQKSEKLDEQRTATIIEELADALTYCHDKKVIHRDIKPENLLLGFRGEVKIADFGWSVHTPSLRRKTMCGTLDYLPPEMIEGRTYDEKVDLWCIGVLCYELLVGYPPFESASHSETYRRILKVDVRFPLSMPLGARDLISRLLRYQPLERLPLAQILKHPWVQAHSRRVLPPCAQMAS
Conditions: at 10 µM.

The target in assay [9] is Tyrosine-protein kinase receptor UFO (Homo sapiens) (UniProt P30530). Conditions: at 1 µM.
The target is the same in assay [10]. Conditions: at 10 µM.
Assay [11] has as its target Protein-tyrosine kinase 6 (Homo sapiens) (UniProt Q13882). Conditions: at 10 µM.
Assay [12] addresses Tyrosine-protein kinase Blk (Homo sapiens) (UniProt P51451). Conditions: at 10 µM.
For assay [13], the target named is T4, Protein kinase C zeta type (Homo sapiens) (UniProt Q05513).
T4 sequence (whole entry): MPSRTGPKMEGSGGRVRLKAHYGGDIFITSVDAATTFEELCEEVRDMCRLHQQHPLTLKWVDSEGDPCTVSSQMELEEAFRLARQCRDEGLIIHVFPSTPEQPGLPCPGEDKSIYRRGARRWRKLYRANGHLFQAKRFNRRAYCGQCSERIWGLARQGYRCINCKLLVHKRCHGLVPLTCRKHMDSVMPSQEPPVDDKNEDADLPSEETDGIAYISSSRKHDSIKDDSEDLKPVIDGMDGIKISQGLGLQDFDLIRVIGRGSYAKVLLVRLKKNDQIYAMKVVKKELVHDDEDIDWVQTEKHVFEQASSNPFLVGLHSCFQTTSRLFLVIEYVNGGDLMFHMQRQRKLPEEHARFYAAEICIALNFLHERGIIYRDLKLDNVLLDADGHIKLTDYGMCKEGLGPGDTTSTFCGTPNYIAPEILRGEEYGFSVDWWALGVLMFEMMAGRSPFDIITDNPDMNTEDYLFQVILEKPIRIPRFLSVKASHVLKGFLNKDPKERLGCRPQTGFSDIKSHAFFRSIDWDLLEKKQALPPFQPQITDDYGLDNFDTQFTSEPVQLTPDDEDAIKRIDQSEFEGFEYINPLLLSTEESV
Conditions: at 1 µM.

In assay [14] the target is Tyrosine-protein kinase ABL2 (Homo sapiens) (UniProt P42684). Conditions: at 1 µM.
For assay [15], the target named is T2, Aurora kinase A (Homo sapiens). Conditions: at 10 µM.
Assay [16] concerns the target T3, Aurora kinase C (Homo sapiens). Conditions: at 1 µM.
Assay [17] concerns the target Protein-tyrosine kinase 6 (Homo sapiens) (UniProt Q13882). Conditions: at 1 µM.
In assay [18] the target is Tyrosine-protein kinase BTK (Homo sapiens) (UniProt Q06187). Conditions: at 1 µM.
Assay [19] shares this target. Conditions: at 10 µM.
Assay [20] concerns the target Tyrosine-protein kinase Blk (Homo sapiens) (UniProt P51451). Conditions: at 1 µM.

Sequence of Tyrosine-protein kinase ABL1 (Homo sapiens) (P00519 whole entry): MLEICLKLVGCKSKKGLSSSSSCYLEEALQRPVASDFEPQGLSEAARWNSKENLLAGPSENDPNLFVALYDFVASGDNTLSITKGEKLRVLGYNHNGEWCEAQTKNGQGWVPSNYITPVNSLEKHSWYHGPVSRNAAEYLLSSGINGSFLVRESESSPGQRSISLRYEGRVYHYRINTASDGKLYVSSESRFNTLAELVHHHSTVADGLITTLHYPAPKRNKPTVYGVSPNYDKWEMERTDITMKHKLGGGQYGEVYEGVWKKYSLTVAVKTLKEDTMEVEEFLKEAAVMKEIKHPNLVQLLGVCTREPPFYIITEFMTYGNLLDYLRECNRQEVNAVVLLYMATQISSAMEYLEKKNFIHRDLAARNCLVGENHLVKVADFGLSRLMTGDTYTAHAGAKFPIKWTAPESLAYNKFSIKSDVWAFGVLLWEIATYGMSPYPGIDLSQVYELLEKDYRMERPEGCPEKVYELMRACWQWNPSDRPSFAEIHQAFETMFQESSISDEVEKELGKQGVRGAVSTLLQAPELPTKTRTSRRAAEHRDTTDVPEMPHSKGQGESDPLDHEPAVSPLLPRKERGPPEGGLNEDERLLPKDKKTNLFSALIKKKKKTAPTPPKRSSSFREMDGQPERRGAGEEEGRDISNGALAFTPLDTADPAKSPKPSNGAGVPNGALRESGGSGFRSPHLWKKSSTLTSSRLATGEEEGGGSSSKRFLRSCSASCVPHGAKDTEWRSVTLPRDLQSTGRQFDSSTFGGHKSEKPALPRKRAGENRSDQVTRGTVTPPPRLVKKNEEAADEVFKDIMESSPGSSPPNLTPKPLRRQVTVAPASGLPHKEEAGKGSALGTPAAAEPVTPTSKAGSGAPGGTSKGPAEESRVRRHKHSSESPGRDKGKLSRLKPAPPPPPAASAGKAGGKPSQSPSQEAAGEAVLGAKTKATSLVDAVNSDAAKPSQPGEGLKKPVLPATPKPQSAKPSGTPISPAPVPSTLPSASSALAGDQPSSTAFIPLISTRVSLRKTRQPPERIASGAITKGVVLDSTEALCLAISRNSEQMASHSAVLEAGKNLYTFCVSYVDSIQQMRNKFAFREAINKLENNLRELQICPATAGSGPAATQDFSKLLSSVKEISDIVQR
Sequence of Protein-tyrosine kinase 6 (Homo sapiens) (Q13882 whole entry, looked up): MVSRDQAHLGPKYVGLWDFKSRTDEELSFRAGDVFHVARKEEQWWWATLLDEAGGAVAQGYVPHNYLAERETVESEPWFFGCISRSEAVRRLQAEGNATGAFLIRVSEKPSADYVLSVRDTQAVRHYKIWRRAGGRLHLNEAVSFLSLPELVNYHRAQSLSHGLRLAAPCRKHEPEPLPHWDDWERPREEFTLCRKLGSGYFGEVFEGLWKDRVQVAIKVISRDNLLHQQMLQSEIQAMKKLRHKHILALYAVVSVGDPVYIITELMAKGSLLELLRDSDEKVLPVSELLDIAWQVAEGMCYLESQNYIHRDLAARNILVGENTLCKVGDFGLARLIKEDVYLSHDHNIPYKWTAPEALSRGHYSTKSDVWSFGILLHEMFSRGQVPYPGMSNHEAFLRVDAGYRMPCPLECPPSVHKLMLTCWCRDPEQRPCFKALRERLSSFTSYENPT
Sequence of Tyrosine-protein kinase BTK (Homo sapiens) (Q06187 whole entry): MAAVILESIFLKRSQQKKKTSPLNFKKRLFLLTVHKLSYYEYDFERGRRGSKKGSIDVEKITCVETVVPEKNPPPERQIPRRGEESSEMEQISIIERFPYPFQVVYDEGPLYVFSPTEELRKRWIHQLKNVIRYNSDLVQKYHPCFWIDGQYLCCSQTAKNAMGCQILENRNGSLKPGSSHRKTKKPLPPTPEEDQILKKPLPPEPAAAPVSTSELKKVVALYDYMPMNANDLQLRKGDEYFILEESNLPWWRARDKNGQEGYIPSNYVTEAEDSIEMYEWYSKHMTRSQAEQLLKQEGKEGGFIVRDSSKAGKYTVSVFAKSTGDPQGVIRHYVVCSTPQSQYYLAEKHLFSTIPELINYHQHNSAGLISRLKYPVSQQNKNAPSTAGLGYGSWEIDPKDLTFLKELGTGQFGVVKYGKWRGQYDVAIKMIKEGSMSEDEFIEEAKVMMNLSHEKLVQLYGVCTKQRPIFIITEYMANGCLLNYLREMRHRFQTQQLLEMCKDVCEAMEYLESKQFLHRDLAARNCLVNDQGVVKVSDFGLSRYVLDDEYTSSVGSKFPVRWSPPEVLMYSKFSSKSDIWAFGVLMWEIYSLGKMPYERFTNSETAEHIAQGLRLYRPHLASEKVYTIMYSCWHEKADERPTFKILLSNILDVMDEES
Sequence of Aurora kinase B (Homo sapiens) (Q96GD4 whole entry): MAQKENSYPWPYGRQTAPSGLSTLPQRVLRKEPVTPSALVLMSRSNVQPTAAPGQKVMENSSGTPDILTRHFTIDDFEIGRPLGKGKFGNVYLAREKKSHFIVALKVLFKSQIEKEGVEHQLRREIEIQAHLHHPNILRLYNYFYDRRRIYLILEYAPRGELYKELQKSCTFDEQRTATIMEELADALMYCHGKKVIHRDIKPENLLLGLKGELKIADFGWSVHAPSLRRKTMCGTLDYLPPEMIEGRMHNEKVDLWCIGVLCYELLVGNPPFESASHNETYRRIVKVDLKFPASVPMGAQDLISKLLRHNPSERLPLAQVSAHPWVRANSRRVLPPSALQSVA
Sequence of Tyrosine-protein kinase Blk (Homo sapiens) (P51451 2-505 limits assumed): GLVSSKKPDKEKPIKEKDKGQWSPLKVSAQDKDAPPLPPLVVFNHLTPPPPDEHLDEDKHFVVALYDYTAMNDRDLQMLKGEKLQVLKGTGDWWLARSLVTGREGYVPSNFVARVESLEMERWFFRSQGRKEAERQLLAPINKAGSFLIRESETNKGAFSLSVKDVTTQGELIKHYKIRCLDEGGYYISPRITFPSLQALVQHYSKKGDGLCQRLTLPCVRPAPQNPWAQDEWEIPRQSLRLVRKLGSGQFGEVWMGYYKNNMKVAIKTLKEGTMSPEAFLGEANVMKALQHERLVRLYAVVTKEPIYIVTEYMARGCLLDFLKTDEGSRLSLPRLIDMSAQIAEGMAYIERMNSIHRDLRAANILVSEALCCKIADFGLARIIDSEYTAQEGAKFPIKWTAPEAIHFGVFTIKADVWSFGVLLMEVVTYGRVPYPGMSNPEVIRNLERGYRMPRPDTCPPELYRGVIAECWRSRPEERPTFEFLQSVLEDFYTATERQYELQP
Sequence of Tyrosine-protein kinase ABL2 (Homo sapiens) (P42684 whole entry): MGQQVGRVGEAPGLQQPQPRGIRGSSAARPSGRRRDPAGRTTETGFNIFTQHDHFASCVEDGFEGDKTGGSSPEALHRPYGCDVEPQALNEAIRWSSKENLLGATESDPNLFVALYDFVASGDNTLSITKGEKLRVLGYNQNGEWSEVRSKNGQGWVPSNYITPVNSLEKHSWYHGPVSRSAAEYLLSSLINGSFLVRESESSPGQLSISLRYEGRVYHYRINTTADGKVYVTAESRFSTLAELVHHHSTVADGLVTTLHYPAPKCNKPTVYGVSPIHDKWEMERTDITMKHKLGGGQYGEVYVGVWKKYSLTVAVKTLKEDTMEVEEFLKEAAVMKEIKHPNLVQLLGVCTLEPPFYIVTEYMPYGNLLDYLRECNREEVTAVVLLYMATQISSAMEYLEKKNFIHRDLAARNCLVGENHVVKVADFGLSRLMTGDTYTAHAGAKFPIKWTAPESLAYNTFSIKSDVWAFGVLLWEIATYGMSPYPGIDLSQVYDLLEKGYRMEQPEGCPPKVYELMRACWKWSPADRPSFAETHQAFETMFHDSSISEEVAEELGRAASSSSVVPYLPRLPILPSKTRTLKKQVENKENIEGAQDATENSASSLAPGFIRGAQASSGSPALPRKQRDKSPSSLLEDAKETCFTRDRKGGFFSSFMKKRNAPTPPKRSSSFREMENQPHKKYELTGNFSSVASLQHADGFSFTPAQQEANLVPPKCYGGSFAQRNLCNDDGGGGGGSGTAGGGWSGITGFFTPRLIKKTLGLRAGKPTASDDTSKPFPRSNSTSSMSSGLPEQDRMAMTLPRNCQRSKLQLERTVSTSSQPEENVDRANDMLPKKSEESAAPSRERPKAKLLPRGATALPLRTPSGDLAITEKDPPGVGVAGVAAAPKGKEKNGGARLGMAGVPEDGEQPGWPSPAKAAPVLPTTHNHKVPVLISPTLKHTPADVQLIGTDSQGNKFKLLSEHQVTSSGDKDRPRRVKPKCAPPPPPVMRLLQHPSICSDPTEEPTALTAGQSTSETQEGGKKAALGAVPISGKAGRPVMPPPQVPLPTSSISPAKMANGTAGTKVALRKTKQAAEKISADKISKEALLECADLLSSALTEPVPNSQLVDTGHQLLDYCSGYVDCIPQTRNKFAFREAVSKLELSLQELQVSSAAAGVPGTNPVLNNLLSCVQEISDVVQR

As to `Cc1cccc(-c2[nH]c(C(C)(C)C)nc2-c2ccc3c(c2)OCO3)n1`, the residual activity in assay [1] was 88%; in assay [2], 96%; in assay [3] it was 102%; in assay [4], 97%; in assay [5], 93%; in assay [6] it was 106%. Moreover, the residual activity worked out at 95% in assay [7]; 82% in [8]; 87% in assay [9]; 81% in [10]; 102% in [11]; 106% in assay [12].
Turning to `Cc1cc(Nc2nc(-c3ccccc3)nc3ccccc23)n[nH]1`, the residual activity is 110% (inactive) in [13]; 100% in [1]; 54% in [2]; 33% in assay [14]; 3% in assay [4]; 1% in [5]. Also, the residual activity in assay [15] is 0%; in assay [6], -2%; in assay [7] it was 0%; in [16] it was 7%; in [8], 4%; in [9], 33%. Besides, the residual activity in assay [10] was 3%; in assay [17], 40%; in assay [11], 4%; in assay [18] it was 19%; in assay [19] it was 0%; in [20], 9%. Moreover, in [12], the residual activity was found to be 1%.
`N#C/C(=C(\N)Sc1ccc(N)cc1)c1ccccc1C(F)(F)F`: the residual activity was 105% (inactive) in assay [13]; 103% in [1]; 94% in assay [2]; 87% in assay [3]; 88% in [14]; 82% in assay [4]. For the same compound, the residual activity in assay [5] was determined as 75%; in assay [15], 70%; in assay [6] it was 26%; in assay [7] it was 15%; in assay [16], 84%; in [8], 83%. Besides, the residual activity is 96% in [9]; 73% in assay [10]; 105% in [17]; 114% in assay [11]; 91% in assay [18]; 93% in assay [19]. For the same compound, the residual activity in assay [20] came to 90%; in assay [12], 79%.
As to `Nc1ccc2ncnc(NCCc3ccc(Oc4ccccc4)cc3)c2c1`, the residual activity in assay [13] was 108% (inactive); in [1] it was 80%; in assay [2], 100%; in assay [3] it was 101%; in assay [14] it was 104%; in assay [4], 78%. Further, the residual activity in [5] amounted to 102%; in [15], 110%; in [6], 41%; in [7], 11%; in assay [16] it was 89%; in [8], 87%. In addition, the residual activity in assay [9] was determined as 72%; in assay [10], 33%; in assay [17] it was 95%; in assay [11], 79%; in assay [18] it was 95%; in [19] it was 94%. Moreover, the residual activity is 68% in assay [20] and 18% in assay [12].
On to `COc1cc2ncnc(Nc3ccc(NC(=O)c4ccccc4)cc3)c2cc1OC`, for which the residual activity is 110% (inactive) in assay [13]; 100% in assay [1]; 101% in assay [2]; 81% in [3]; 93% in [4]; 18% in assay [5]. Besides, the residual activity in [15] came to 12%; in assay [6], 2%; in assay [7] it was 0%; in assay [16] it was 44%; in assay [8], 4%; in assay [9] it was 99%. Besides, the residual activity in [10] was 40%; in [17] it was 35%; in [11], 10%; in assay [18] it was 90%; in [19], 68%; in [20], 20%. Besides, in assay [12], the residual activity is 2%.
As to `COc1ccc(OC)c2c(=S)c3ccccc3[nH]c12`, the residual activity was 104% (inactive) in assay [13]; 97% in [1]; 97% in assay [2]; 89% in assay [3]; 116% in assay [14]; 84% in [4]. Moreover, the residual activity in [5] worked out at 116%; in assay [15], 90%; in assay [6] it was 93%; in [7] it was 52%; in assay [16], 78%; in assay [8] it was 75%. Besides, the residual activity in [9] was 96%; in assay [10] it was 83%; in assay [17] it was 104%; in assay [11] it was 104%; in assay [18], 96%; in assay [19], 82%. Further, the residual activity in [20] was 111%; in assay [12], 96%.
For the compound `O=C1Nc2cc(Br)ccc2/C1=C1/Nc2ccccc2/C1=N\O`, the residual activity in [13] is 103% (inactive); in assay [1], 86%; in [3] it was 6%; in [14], 16%; in assay [4] it was 2%; in assay [5], 31%. Also, the residual activity in assay [15] was 25%; in assay [6] it was 3%; in assay [7] it was -1%; in assay [16], 74%; in assay [8], 76%; in [9], 52%. In addition, the residual activity came to 39% in assay [10]; 90% in assay [17]; 102% in assay [11]; 1% in [18]; 0% in assay [19]; 1% in [20]. Besides, in assay [12], the residual activity stood at 5%.
Regarding `CC(=O)c1ccc(N2CCOCC2)cc1O`, the residual activity in assay [13] is 107% (inactive); in [1], 95%; in [14], 110%; in assay [4], 102%; in assay [5] it was 109%; in [15], 100%. In addition, the residual activity in assay [6] was found to be 100%; in [7], 95%; in assay [16], 106%; in assay [8], 84%; in assay [9], 110%; in [10], 85%. For the same compound, the residual activity in assay [17] was 108%; in assay [11], 107%; in [18], 91%.
Turning to `N#CC(C#N)=C(N)/C(C#N)=C/c1ccc(O)cc1`, the residual activity in assay [1] was found to be 93%; in assay [2], 87%; in [3], 78%; in assay [5], 83%; in assay [15], 85%; in assay [6], 81%. The residual activity is 62% in assay [7]; 92% in [9]; 87% in [10]; 94% in assay [18]; 118% in [19].
